Changes are numbered by the printed parent chain. In all, about 24,000 sequences were measured (“enrichment r”: median about 0.99, highest 2% from about 3.7 on). This is one part of a sample in which the highest values are shown more often than they occur.
T1: UNK ZnF1-3 (human, UniProt Q9C0B0 31-174)
T1 sequence: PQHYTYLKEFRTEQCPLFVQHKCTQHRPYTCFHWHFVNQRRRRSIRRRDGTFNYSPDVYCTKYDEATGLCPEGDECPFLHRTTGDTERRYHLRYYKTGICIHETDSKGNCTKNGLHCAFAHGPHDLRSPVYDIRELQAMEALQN

B1: 80013064_80013876_841_CDS_ENSG00000169727_ENST00000578552|human|control|control (ssRNA)
RNA: GGGAGUUCUACAGUCCGACGAUCCUCAGGGAAGUCACAGUGAUCAAAGGAAGCCAGCAGGAGGCACUUGGCAGCCUGCUUGUACUUCCUGGCGGCCAGCUCUGCCAAGCCUGCGGCACACUUGAGCUUGGUGAGGAUGGCCUGCAACAGAGGAUUGAGCAUCA
B2: chrX:40988281:40988282:+_ENSG00000124486_ENST00000378308|hu_hu|FALSE|FALSE (ssRNA)
RNA: GGGAGUUCUACAGUCCGACGAUCUUCAAGCUGUGGUGGGGCAUCACCUUGACCUUGCUCAUCUGGGGGAGUUGCCGGGGAAUUUUCAUUGGAAGAAUCAGGCGAUGAAGUCUGAUUCUGUUGGAGGGGGGGCUGAGACUGUCCCAACAGAGGAUUGAGCAUCA
B3: 5790880_5791000_6181_CDS_ENSG00000108021_ENST00000328090|human|control|control (ssRNA)
RNA: GGGAGUUCUACAGUCCGACGAUCGAAGUUCAACGACGACUCAUAGCCAUCUGUGGGAACAUCUUUUUUCCUGGUGUAACUACCUCUUAAAGUAUAAGAAUCCUCCAAAUCCAGUCUGGGAUUUCUACAAUCACCAAGCAGGUCCAACAGAGGAUUGAGCAUCA
B4: chr12:133780691:133780692:+_ENSG00000090612_ENST00000541009|hu_hu|motif|central (ssRNA)
RNA: GGGAGUUCUACAGUCCGACGAUCUCAUAUGGUUUUUCACCUGAAUGAGUUCUCAUGUGUAUAAUUAGGUAUGACUUGCUGCGGAAAGCUUUCCCACAUUCACUGCACCCAUAAGGCUUUUCCCCUGCAUGAGUUCGCUGAUGUCAACAGAGGAUUGAGCAUCA
B5: 5036412_5036532_457_CDS_ENSMUSG00000022536_ENSMUST00000115844|mouse|control|control (ssRNA)
RNA: GGGAGUUCUACAGUCCGACGAUCGCCUGAAGUCACCCUCUUCUUUCCUUCUCCCAUGUUCUUCUUCACCUUCCCUUCAGACAGGCUAAGCUUGCGUUUCUCAUCACCUGAGUUUGGCCUACUUCUCUCCUCACUGGAAUUACGCAACAGAGGAUUGAGCAUCA
B6: chr5:37680062:37680063:+_ENSMUSG00000029121_ENSMUST00000031004|mus_hu|mus_mus_mus_hu_False|58_98 (ssRNA)
RNA: GGGAGUUCUACAGUCCGACGAUCUUUGGGUGUAGCUGGCACCUCGUACACAGGACCGUCAUACAUGCCCCUGGAAACACUAUGCAAUCCAAAAACCUUAUUCCUGAUUUUGACGCGCUGGUACAGGUGCUCCGGGAACGCCUUCAACAGAGGAUUGAGCAUCA
B7: chr6:86474593:86474594:-_ENSMUSG00000051695_ENSMUST00000053015|mus_hu|motif|central (ssRNA)
RNA: GGGAGUUCUACAGUCCGACGAUCACAUUUCUUAUCGACAAACAGAAAUAAAAUUCAUGAGCCAAAAAACCCAAAACAAAACGGAAAACAGGGAAAAGCUUAUAAAACUAAAUAUGGAUCCCAGCAUUAACAGCUGAACAGAGACAACAGAGGAUUGAGCAUCA
B8: chr6:86474593:86474594:-_ENSMUSG00000051695_ENSMUST00000053015|mus_hu|FALSE|FALSE (ssRNA)
RNA: B7 RNA with G82U, G83A
B9: chr2:27118074:27118075:-_ENSMUSG00000009621_ENSMUST00000056176|mus_hu|FALSE|FALSE (ssRNA)
RNA: GGGAGUUCUACAGUCCGACGAUCAUUCACAGAUAUAUAACGGGAGAUUUGGAUGAAAUAAUUACAAACUUUUUUCCCCUUAAAAAACAAACAAGCCAAACAAAACACAAACAAAACAAAAACCCCAAAACCAAAACACAAGACCAACAGAGGAUUGAGCAUCA
B10: chr7:97619395:97619396:-_ENSMUSG00000030614_ENSMUST00000032843|mus_mus|motif|central (ssRNA)
RNA: GGGAGUUCUACAGUCCGACGAUCCAGGGAUGCAUAGGUCUUCAAAGCUUCAUAUUUAACCUUGAAACUGUUUCGGAAAACGGAGUUUGCCAUUAUGCCAGACAAACUACUACUUGUUCCAAAGACCAAAGUUCCAUGUAUAUUCAACAGAGGAUUGAGCAUCA
B11: 90301638_90312025_2792_CDS_ENSG00000196730_ENST00000408954|human|control|control (ssRNA)
RNA: GGGAGUUCUACAGUCCGACGAUCGACAACAACAUGGAUUGACGUGGGAUCAUUUGCAGCAAAAUAGUCAUAACAGCAGAAAUACACAGGAUUUCCAGAGAACUCCCACACGCUGAAAUCGCCAACUCCAUUCAAAUAAGCGUUCAACAGAGGAUUGAGCAUCA
B12: chr2:131139019:131139020:-_ENSMUSG00000048911_ENSMUST00000059372|mus_mus|FALSE|FALSE (ssRNA)
RNA: GGGAGUUCUACAGUCCGACGAUCGAUAUAGAUGUUGAGAGGCAGAUUCUGGAAUCCAAUAUUAGGCAUCCUGAAGUUAUAAUGUGGGAAAUCUGAGCUCAUGGAUGAACCGGGCGACGGGCAGCGGGCGUGCGGGCGGCGGCGCAACAGAGGAUUGAGCAUCA
B13: chr11:77336104:77336105:-_ENSG00000074201_ENST00000525064|hu_mus|hu_hu_hu_mus_False|98_108 (ssRNA)
RNA: GGGAGUUCUACAGUCCGACGAUCCUCGCACAUUGCAGUGAACAUUGCCUCCAAUGCUGACUUAUCACUGGGCACAAAUCGAAAUUCAGAAAUGGGUUCAACAUCAUCAUUGUCUUCCUCAUCUUCAUCAGAGAGAGGUUCUUUCAACAGAGGAUUGAGCAUCA
B14: 49074419_49074539_462_3pUTR_ENSMUSG00000020346_ENSMUST00000109194|mouse|control|control (ssRNA)
RNA: GGGAGUUCUACAGUCCGACGAUCCACAGGCAAUGACCAGGAUGGGGAUCUGCACUGGUGAGGGGGUCACAGGCACACGGGGCCAGGCUGGAGGGGCCACAGUGGGAACUCUCCACCUCUGCCUCCACAAAGCAUAAUGCUCCUCAACAGAGGAUUGAGCAUCA

target: T1, UNK ZnF1-3; experiment: nsRBNS (natural sequence RNA bind-n-seq); RBNS binding buffer (assumed for nsRBNS): 25 mM Tris pH 7.5, 150 mM KCl, 3 mM MgCl2, 0.01% Triton X-100, 500 ug/ml BSA, 20 U/ml SUPERase-In, 4 C; UNK is unkempt and MSI1 is Musashi-1; names of the RNAs are library labels; protein concentration not given here; high values mean tight binding

| Binder | binding signal [enrichment R] |
| --- | --- |
| B1 | 0.285 |
| B2 | 1.24 |
| B3 | 1.18 |
| B4 | 0.705 |
| B5 | 0.512 |
| B6 | 0.673 |
| B7 | 4.53 |
| B8 | 5.48 |
| B9 | 3.28 |
| B10 | 0.591 |
| B11 | 2.03 |
| B12 | 0.719 |
| B13 | 0.914 |
| B14 | 0.862 |

Reference: article PMC12136788
